Tau fluor counter: counter-screen for tau fibril formation inhibitors; AID 1463; tau K18 P301L Alexa594 fluorescence, heparin fibrillization; Potency, µM (doses to about 57.7 µM); actives 0.93% (n = 280,000); also: nearly all actives have a fitted effect of over 55% in size
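Human tau K18 P301L (15 uM unlabeled, 0.24 uM Alexa 594-labeled) in 100 mM sodium acetate pH 7 with 20 uM heparin, 6 hr at 37 C. ThT 30 uM added, 1 hr ambient; Alexa 594 FP and total fluorescence read at 555/632 nm.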
Tau ThT inhib: inhibitors of human tau fibril formation, thioflavin T binding; actives 2.1% (n = 270,000); recombinant tau K18 P301L (four-repeat tau fragment), heparin-induced fibrillization, ThT fluorescence; Potency, µM (top dose mostly 57.4 µM), actives largely listed as inhibitors; P10636; also: nearly all actives have a fitted effect of over 55% in size
Target sequence (P10636 561-689 P618L limits assumed): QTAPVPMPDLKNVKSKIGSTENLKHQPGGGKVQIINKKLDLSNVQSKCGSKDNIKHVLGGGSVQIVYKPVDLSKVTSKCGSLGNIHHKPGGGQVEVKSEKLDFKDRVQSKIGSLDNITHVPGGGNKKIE
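In this qHTS, human K18 P301L tau is incubated with compound and heparin for 6 hr at 37 C, and Thioflavin T fluorescence then reports fibril load.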
Tau fibril FP: tau fibrillization inhibition (FP); P10636; actives 0.39% (n = 280,000); AID 1468; K18 P301L tau heparin fibrillization, Alexa594 FP, 6 h; Potency, µM (highest dose often 57.7 µM), actives largely listed as inhibitors; also: nearly all actives have a fitted effect of over 55% in size
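Human tau K18 […] P301L fragment, 15 uM unlabeled plus 0.24 uM Alexa 594-labeled tau (final), with compound and 20 uM heparin in 100 mM sodium acetate pH 7; 6 hr at 37 C, then Alexa 594 FP read.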
Coupling enz: counter-screen for Giardia aldolase inhibitors: coupling enzyme system. coupling enzyme system counterscreen, AmpLite Red fluorescence. activity change, negative = inhibition, % at 58.2 µM, hits read low. actives 0.67% (n = 290,000). AID 2472; in the data active = activity change below about -30%
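Fluorescence at 525 nm excitation and 598 nm emission measured inhibition of the coupled detection system without aldolase. Compounds (at 57.5 uM final) were preincubated 10 min at room temperature with coupling enzyme reagent before a 20 min substrate/AmpLite Red step.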
Numbers stand for hits; i = inactive; ? = inconclusive; nt = no result given; [ ] = dose if it differs, or a comment. Only some compounds are listed: those with a hit (about 2.7% of all), similar ones and a draw of the others. Unless noted, calls follow the shape of the dose curve; as a rule, active = well fitted curve in the direction sought with a large enough effect; inconclusive = small, poorly fitted or top-dose-only effect, or another doubt; inactive = no such curve, though single readings can be large; an effect the other way counts as inactive or inconclusive.

SMILES	Tau fluor counter	Tau ThT inhib	Tau fibril FP	Coupling enz
O=[N+]([O-])c1ccccc1N/N=C/c1cc2ccccc2nc1Cl	i	2.2µM	i	i
CCOC(=O)Cc1csc(SCn2nnc3ccccc3c2=O)n1	i	i	i	i
CC(/C=C/c1ccc(N(C)C)cc1)=N/N=C1/NC(=O)CC(C(=O)Nc2ccc(Cl)cc2)S1 (configuration not stated)	8.91µM[quencher]	7.94µM	i	i
CCS(=O)(=O)NCc1ccc2[nH]c3c(c2c1)CCCC3	?	i	i	-44
O=C(O)c1c2c(nc3ccccc13)/C(=C/c1ccc(O)cc1)CC2	i	i	i	i
O=C(O)C1Nc2c(cccc2C(F)(F)F)C2C=CCC12 (configuration not stated)	nt	nt	nt	i
CN(c1ccccc1)S(=O)(=O)c1nnc(NC(=O)c2ccco2)s1	i	i	i	nt
N#C/C(=C/c1ccc(-c2ccccc2[N+](=O)[O-])o1)C(N)=O	i	i	i	i
CCOC(=O)c1sc(N(Cc2ccccc2)C(=O)COC(=O)c2ccc(O)cc2)nc1C	?	i	14µM	i
CCOc1ccccc1NC(=O)CCS(=O)(=O)c1cccs1	nt	nt	nt	i
O=C(Nc1cccc(N=Cc2cc(Br)cc(Br)c2O)c1)c1ccco1	i	14µM	?	i
CCc1ccc2occ(CC(=O)NCc3ccccc3)c2c1	i	i	i	nt
CCOC(=O)Cn1c(=O)n(CC2CCCO2)c2nc(-c3ccc(C(C)C)cc3)nc(C(N)=O)c21 (configuration not stated)	i	i	i	nt
O=S(=O)(Nc1nc2ccccc2nc1-[n+]1cccc(N=C([O-])c2ccc(Cl)cc2)c1)c1ccccc1	?	15.8µM	i	i
CN=c1scc(-c2ccc([N+](=O)[O-])cc2)n1/N=C/c1ccco1	i	3.5µM	i	i
OC[C@@H]1[C@@H](c2ccc(Cl)cc2)C(c2ccccc2)=NN1c1ccccc1	10µM[quencher]	?	i	i
COc1cccc(N=Nc2c(=O)[nH]n3c(=O)c4c([nH]c23)CCC4)c1	i	7.1µM	i	i
COc1cc2[nH]c(C(=O)NN)c(N)c2cc1OC	22µM[quencher]	16µM	?	i
CCN=c1scc(C)n1/N=C/c1ccc(O)c(O)c1O	?	11µM	22µM	-37
Cc1ccc(NC(=O)C(OC(=O)c2ccc(O)cc2)c2ccccc2)cc1Cl (configuration not stated)	?	i	28µM	i
COc1cccc(=O)c2c(C)n(C)c(C)c12	i	?	i	i
COc1ccc(OC)c(/C=N/NC(=O)c2cc3c(OC)cccc3[nH]2)c1	?	nt	i	i
Cc1ccc2c(=O)cc(C(=O)Nc3sc4c(c3C(=O)NCC3CCCO3)CCC4)oc2c1 (configuration not stated)	i	i	i	nt
O=C1/C(=C\c2cc([N+](=O)[O-])ccc2O)SC(=S)N1Cc1ccc(Cl)cc1	nt	nt	nt	i
Cc1ccc(NC(=O)C2CCC(CNS(=O)(=O)c3ccc4c(c3)CCCC(=O)N4)CC2)c(C)c1 (configuration not stated)	i	i	i	nt
SMILES	Tau fluor counter	Tau ThT inhib	Tau fibril FP	Coupling enz
C[C@H]1C(c2ccc(F)cc2)=NN(c2ccccc2)[C@@H]1CO	25.1µM[quencher]	?	?	i
COc1cccc(C2=NS(=O)(=O)N(C)C(C(=O)Nc3cccc(O)c3)=C2)c1	i	i	i	nt
NNc1ccccc1C(F)(F)F	i	i	i	i
COc1cccc(Nc2nc(-c3ccccc3)c3cc(C)ccc3n2)c1	?	?	i	nt
CC(C)c1ccc(NC(=O)c2csnn2)cc1	i	i	i	i
COCCNC(=S)N(CCc1c(C)[nH]c2ccc(Cl)cc12)Cc1cccs1	8.91µM[quencher]	i	i	i
O=S(=O)(Nc1ncccn1)c1ccc(Cl)cc1	nt	nt	nt	i
O=S(=O)(NCc1ccc(F)cc1)c1ccc2[nH]c3c(c2c1)CCCC3	12.6µM[quencher]	i	i	nt
COc1ccccc1OCC(=O)NCCSCc1cccc(Cl)c1	i	?	i	i
CN(CCCNC(=O)c1cc2c(=O)n(C)c3ccccc3c2s1)Cc1ccccc1	i	i	i	nt
COc1cccc2c1CCc1c-2nc2ccccc2c1C(=O)O	nt	nt	nt	-32.8
CCOc1ccc(C(=O)Nc2cccc(NC(=O)c3ccc(Cl)cc3Cl)c2)cc1	i	i	i	nt
CCOC(=O)/C(C#N)=C1\SS/C(=C(/C#N)C(=O)OCC)S1	i	2.8µM	6.3µM	i
COc1ccc(NCc2cc3cc4c(cc3n(CC(=O)Nc3ccc(F)cc3)c2=O)OCCO4)cc1	11.2µM[quencher]	i	?	nt
O=[N+]([O-])c1ccc(C2=NN(c3ccccc3)C(c3ccco3)C2)cc1 (configuration not stated)	i	5µM	i	i
CCOC(=O)/C(=C/C=C1\Sc2cc(C)c(C)cc2N1CC)C(C)=O	i	10µM	i	i
S=C(NCc1ccco1)Nc1ccccc1Cl	i	i	i	i
CC(C)C[C@H](NC(=O)c1[nH]cnc1C(=O)Nc1ccc(Cl)cc1)C(=O)OC(C)(C)C	i	i	11µM	i
COc1ccc(NC(=O)c2c(NCc3ccc(OC)c(OC)c3OC)sc3c2CCC3)c(OC)c1	?	14.1µM	i	nt
COc1ccc(S(=O)(=O)N(CC(=O)Nc2cc(Cl)ccc2C)Cc2ccccc2)cc1OC	?	i	i	nt
CC1CN(c2nnc(NC(=O)c3ccccc3)s2)CC(C)O1 (configuration not stated)	i	i	i	i
O=C(O)COc1ccccc1C(Nc1cccnc1)c1cc(Cl)c2cccnc2c1O (configuration not stated)	i	17.8µM	31.6µM	i
CCOC(=O)Cn1c(=O)n(CC2CCCO2)c2nc(-c3ccc(OCC)cc3)nc(C(N)=O)c21 (configuration not stated)	i	i	i	nt
O=C(CSc1nc2ccc(S(=O)(=O)N3CCOCC3)cc2[nH]1)N1CCOCC1	i	28.2µM	?	i
CC(=Nc1cc(C(=O)c2ccccc2)ccc1N)C1=C(O)CC(C)(C)CC1=O	i	?	i	i
CCOc1ccc(N=C(NN)c2ccc3ccccc3n2)cc1	?	10µM	i	i
COC(=O)c1ccc(N2NC(=O)/C(=C/c3ccc(-c4ccc(Cl)c(C(=O)O)c4)o3)C2=O)cc1	?	6.31µM	?	i
CCOc1cc(C(=O)OCc2cc(=O)n3nc(C4CC4)sc3n2)cc(OCC)c1OCC	i	?	i	nt
Nc1cc2nc[nH]c2cc1N	?	22µM	?	i
CCN(CC)CCCNC(=O)c1cc(Nc2ccc(OC)cc2)nc2ccccc12	nt	nt	nt	i

High-throughput results as filed in PubChem BioAssay.
